Reference: PubChem BioAssay (EPA / NIEHS)
Several values for one entry are separate records, joined by “and”; a condition that tells them apart may be missing. Equal values may be shown once. Records with an inconclusive call do not appear. Activity calls are given as the source filed them. The calls were made as follows: active = hit-call score of the fitted dose curve at least 0.9, where 1 is the maximum; inconclusive = response in the unintended direction; inactive = score below 0.9.

Legend:
[1] = target: Cellular tumor antigen p53 (Homo sapiens) (UniProt P04637); assay: TOX21_p53_BLA_p2_ratio: Tox21 HCT-116 p53 Agonism Beta-lactamase Assay, Ratio, Phase 2 (AID 2283592)
Chain of Cellular tumor antigen p53 (Homo sapiens) (P04637 whole entry, looked up): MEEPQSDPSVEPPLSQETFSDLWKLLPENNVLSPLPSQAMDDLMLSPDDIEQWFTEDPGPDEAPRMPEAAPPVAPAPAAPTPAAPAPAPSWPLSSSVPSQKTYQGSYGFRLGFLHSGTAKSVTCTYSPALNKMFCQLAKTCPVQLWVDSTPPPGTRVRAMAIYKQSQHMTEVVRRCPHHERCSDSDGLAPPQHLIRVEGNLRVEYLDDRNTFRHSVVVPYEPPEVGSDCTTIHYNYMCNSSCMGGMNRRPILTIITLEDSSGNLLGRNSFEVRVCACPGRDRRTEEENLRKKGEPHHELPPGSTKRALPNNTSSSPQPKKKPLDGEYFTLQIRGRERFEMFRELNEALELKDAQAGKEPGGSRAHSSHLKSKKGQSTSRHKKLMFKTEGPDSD
How it was run: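 Read-out is the blue/green (460/530 nm, 405 nm excitation) ratio after 2 h CCF4-AM loading, fitted as gain versus DMSO. Compounds, pinned at 217-fold dilution from DMSO stocks, stayed 16 h on HCT-116 beta-lactamase reporter cells seeded 5 h earlier.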

[2] = TOX21_p53_BLA_p3_viability: Viability Assessment in the Tox21 HCT-116 p53 Agonism Beta-lactamase Assay, Phase 3 (AID 2283593);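 also: cells exposed to compound for 16 h before reading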
How it was run: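 Cellular ATP was quantified by CellTiter-Glo luminescence, read after 30 min at room temperature. Beforehand, HCT116 cells (4000/well) received compound 5 h post-seeding, 217-fold diluted from DMSO, then incubated 16 h at 37C.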

[3] = target: Cellular tumor antigen p53 (Homo sapiens) (UniProt P04637); assay: TOX21_p53_BLA_p3_ratio: Tox21 HCT-116 p53 Agonism Beta-lactamase Assay, Ratio, Phase 3 (AID 2283596)
How it was run: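 Cells were seeded at 4000/well, rested 5 h at 37C, then dosed with DMSO compound solutions (217-fold dilution) for 16 h. CCF4-AM substrate was loaded for 2 h at room temperature, and the 460/530 nm emission ratio was fitted for gain of signal versus DMSO.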

[4] = TOX21_p53_BLA_p4_viability: Viability Assessment in the Tox21 HCT-116 p53 Agonism Beta-lactamase Assay, Phase 4 (AID 2283597);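 also: hits lower the luminescence signal meaning cytotoxicity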
How it was run: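 Cytotoxicity as reduced cellular ATP (CellTiter-Glo luminescence, 30 min room temperature), measured in the same wells following the CCF4 FRET p53 reading. Human HCT-116 cells received compounds in DMSO (217-fold dilution) for 16 h.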

[5] = target: Cellular tumor antigen p53 (Homo sapiens) (UniProt P04637); assay: TOX21_p53_BLA_p5_ratio: Tox21 HCT-116 p53 Agonism Beta-lactamase Assay, Ratio, Phase 5 (AID 2283599)
How it was run: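 Beta-lactamase reporter ratio (blue 460 nm over green 530 nm, 405 nm excitation) after 2 h CCF4-AM loading, in HCT-116 cells exposed 16 h at 37 C to compounds pinned at 217-fold dilution. Increases relative to DMSO baseline scored.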

[6] = TOX21_p53_BLA_p5_viability: Viability Assessment in the Tox21 HCT-116 p53 Agonism Beta-lactamase Assay, Phase 5 (AID 2283600)
How it was run: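 Viability came from CellTiter-Glo ATP luminescence, read after 30 min at room temperature. Before this, HCT-116 p53-bla cells (4000/well) had 16 hours of compound exposure at 37C, with DMSO stocks diluted 217-fold on transfer.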

[7] = target: Cellular tumor antigen p53 (Homo sapiens) (UniProt P04637); assay: TOX21_p53_BLA_p4_ratio: Tox21 HCT-116 p53 Agonism Beta-lactamase Assay, Ratio, Phase 4 (AID 2283601)
How it was run: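 Signal is the blue/green (460nm/530nm) ratio of cleaved versus uncleaved CCF4-AM substrate, read after 2 h substrate loading. Cells were HCT116 carrying the p53-responsive beta-lactamase reporter, dosed 16 h at 37C, 5% CO2; CellTiter-Glo measured in parallel.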

[8] = ACEA_ER_AUC_viability: ACEA Biosciences xCELLigence Real-Time Cell Analysis on Estrogen Receptor Agonism for Viability (AID 2283782);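 also: hit means loss of impedance signal meaning reduced cell growth or viability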
How it was run: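 Viability endpoint: reduced impedance area under the curve relative to DMSO, recorded by real-time electrode sensing over ~80 h of continuous exposure. Duplicate plates of T47D in hormone-depleted medium; eight concentrations, 1:4 dilutions, 100 uM maximum.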

[9] = target: Thyroid hormone receptor alpha (Rattus norvegicus) + Thyroid hormone receptor beta (Rattus norvegicus) (UniProt P18113+P63059); assay: TOX21_TR_LUC_GH3_Antagonist_Followup: Tox21 GH3 Thyroid Hormone Receptor Antagonism Luciferase Follow-Up Assay (AID 2283942)
How it was run: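 Loss of T3-driven (1.0 nM final) reporter activity in GH3 cells was read by ONE-Glo luminescence after 24 h incubation at 37C; 15-point compound series spanned 92 uM to 5nM final, 1,500 cells/well.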

[10] = target: THRA (gene 7067) (UniProt P10827); assay: TOX21_TRA_COA_Antagonist_Followup_ratio: Tox21 Thyroid Hormone Receptor alpha Antagonism through Coactivator Recruitment Follow-Up Assay, Ratio (AID 2283953)
Chain of THRA (gene 7067) (P10827 whole entry, looked up, the tested form may be a part): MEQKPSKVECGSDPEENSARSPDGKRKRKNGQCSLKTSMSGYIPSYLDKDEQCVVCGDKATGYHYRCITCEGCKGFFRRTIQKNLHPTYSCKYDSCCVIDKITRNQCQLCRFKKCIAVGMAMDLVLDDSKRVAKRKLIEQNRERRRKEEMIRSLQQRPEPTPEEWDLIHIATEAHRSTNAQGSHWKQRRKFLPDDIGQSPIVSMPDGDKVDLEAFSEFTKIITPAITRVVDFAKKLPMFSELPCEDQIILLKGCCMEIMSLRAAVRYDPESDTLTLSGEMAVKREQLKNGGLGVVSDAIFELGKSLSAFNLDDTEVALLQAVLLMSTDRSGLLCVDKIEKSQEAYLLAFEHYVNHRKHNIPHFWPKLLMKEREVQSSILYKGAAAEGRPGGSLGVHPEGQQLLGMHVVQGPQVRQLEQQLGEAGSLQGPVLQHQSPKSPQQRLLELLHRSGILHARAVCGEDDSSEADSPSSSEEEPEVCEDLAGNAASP
How it was run: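 We measured antagonism of T3-type coactivator recruitment using a TR-FRET ratio (emission 520 and 495 nm) between a Tb-labelled anti-GST antibody on TRα LBD (2.5 nM) and SRC-2 peptide (200 nM). Activity was scaled between DMSO and T3 wells.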

[11] = target: THRB (gene 7068) (UniProt P10828); assay: TOX21_TRB_BLA_Antagonist_Followup_ratio: Tox21 Thyroid Hormone Receptor beta Antagonism Beta-lactamase (BLA) Follow-Up Assay, Ratio (AID 2283958)
Chain of THRB (gene 7068) (P10828 whole entry, looked up, the tested form may be a part): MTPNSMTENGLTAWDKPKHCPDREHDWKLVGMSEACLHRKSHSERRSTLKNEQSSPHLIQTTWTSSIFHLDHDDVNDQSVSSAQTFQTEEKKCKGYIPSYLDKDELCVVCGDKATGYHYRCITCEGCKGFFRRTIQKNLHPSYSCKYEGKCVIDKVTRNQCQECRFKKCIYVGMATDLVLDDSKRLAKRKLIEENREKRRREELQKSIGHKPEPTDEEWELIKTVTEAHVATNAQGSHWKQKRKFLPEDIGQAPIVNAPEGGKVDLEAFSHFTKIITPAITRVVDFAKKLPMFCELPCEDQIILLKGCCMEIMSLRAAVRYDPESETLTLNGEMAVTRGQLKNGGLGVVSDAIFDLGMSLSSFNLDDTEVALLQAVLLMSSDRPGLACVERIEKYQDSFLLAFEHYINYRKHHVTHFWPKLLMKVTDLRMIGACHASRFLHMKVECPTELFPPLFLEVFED
How it was run: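 Using charcoal-stripped 2% FBS medium, human TRβ-LBD/GAL4 reporter HEK293T cells received test compounds for 18 h. The endpoint is the cleaved-to-uncleaved substrate ratio (460/530 nm).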

[12] = TOX21_TRB_BLA_Antagonist_Followup_viability: Viability Assessment in the Tox21 Thyroid Hormone Receptor beta Antagonism Beta-lactamase (BLA) Follow-Up Assay (AID 2283961)
How it was run: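 ATP-based CellTiter-Glo luminescence (30 min, room temperature) run in the same wells as the TRβ-bla readout. Cells: GeneBLAzer HEK293T expressing GAL4-TRβ LBD, exposed 18 h at 37C to compounds at 11 concentrations in triplicate, stripped-serum medium.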

[13] = target: Retinoic acid receptor RXR-alpha (Homo sapiens) (UniProt P19793); assay: TOX21_TR_RXR_BLA_Antagonist_Followup_ratio: Tox21 Thyroid Hormone Receptor beta Retinoid X Receptor alpha (RXRa) Antagonism Beta-lactamase (BLA) Follow-Up Assay, Ratio (AID 2283972)
Chain of Retinoic acid receptor RXR-alpha (Homo sapiens) (P19793 whole entry, looked up): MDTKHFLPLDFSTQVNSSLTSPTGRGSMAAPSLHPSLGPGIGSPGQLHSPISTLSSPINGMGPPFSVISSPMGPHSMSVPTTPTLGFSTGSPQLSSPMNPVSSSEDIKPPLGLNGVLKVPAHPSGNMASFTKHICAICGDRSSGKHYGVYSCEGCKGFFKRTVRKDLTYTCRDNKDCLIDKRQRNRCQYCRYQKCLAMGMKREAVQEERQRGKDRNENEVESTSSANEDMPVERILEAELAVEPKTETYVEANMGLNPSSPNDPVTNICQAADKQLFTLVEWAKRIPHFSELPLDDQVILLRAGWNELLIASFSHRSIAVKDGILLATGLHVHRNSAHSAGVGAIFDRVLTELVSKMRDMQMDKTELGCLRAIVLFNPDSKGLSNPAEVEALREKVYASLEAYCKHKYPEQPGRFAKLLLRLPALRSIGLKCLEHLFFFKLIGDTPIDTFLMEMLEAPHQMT
How it was run: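 After 5 h attachment at 37C, HEK293T RXRa-bla cells (2,500/well, 2% charcoal-stripped FBS, no phenol red) received compounds at 11 concentrations in triplicate for 16 h. Beta-lactamase read as 460:530 nm ratio after 2 h RT substrate loading.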

Measured: AC50

CCOC(=O)COc1ccc(C)cc1
inactive: [1] | [2] | [3] | [4] | [5] | [6] | [7] | [8]

COC(=O)[C@@H]1[C@H]2C[C@H]3c4[nH]c5ccccc5c4CCN3C[C@@H]2CC[C@@H]1O
inactive: [1] | [2] | [3] | [4] | [5] | [6] | [7]

CO[C@H](C(=O)[C@@H](O)[C@@H](C)O)C1Cc2cc3cc(O[C@H]4C[C@@H](O[C@H]5C[C@@H](O)[C@H](O)[C@@H](C)O5)[C@@H](O)[C@@H](C)O4)c(C)c(O)c3c(O)c2C(=O)[C@H]1O[C@H]1C[C@@H](O[C@H]2C[C@@H](O[C@H]3C[C@](C)(O)[C@H](O)[C@@H](C)O3)[C@H](O)[C@@H](C)O2)[C@H](O)[C@@H](C)O1 (stereo partly specified)
inactive: [2] | [4] | [6] | [10] | [12]
active: [1] 23.8 nM and 43.4 nM | [3] 24.2 nM and 37.6 nM | [5] 36 nM and 39.5 nM | [9] 745 nM | [11] 4010 nM | [13] 1360 nM

N[C@@H](Cc1cc(I)c(O)c(I)c1)C(=O)O
inactive: [1] | [2] | [3] | [4] | [5] | [7]

CC(=O)O[C@H]1C(=O)[C@@]2(C)[C@H]([C@H](OC(=O)c3ccccc3)[C@]3(O)C[C@H](OC(=O)[C@H](O)[C@@H](NC(=O)c4ccccc4)c4ccccc4)C(C)=C1C3(C)C)[C@]1(OC(C)=O)CO[C@@H]1C[C@@H]2O
inactive: [2] | [4] | [6]
active: [1] 179 nM | [3] 8.26 nM | [5] 4.57 µM | [7] 7.02 nM

c1cnc2c(n1)CCCC2
inactive: [1] | [2] | [3] | [4] | [5] | [7]

CS(=O)(=O)Nc1cc2occ(NC=O)c(=O)c2cc1Oc1ccccc1
inactive: [1] | [2] | [3] | [4] | [6]

O=C(c1ccccc1)c1cccc(O)c1
inactive: [1] | [2] | [3] | [4] | [5] | [7]

O=P(O)(O)OP(=O)(O)O
inactive: [1] | [2] | [3] | [4] | [6] | [7]

O=C(NCCO[N+](=O)[O-])c1cccnc1
inactive: [1] | [2] | [3] | [4] | [6] | [7]

CCN(CC)C(=O)Nc1ccc(OCC(O)CNC(C)(C)C)c(C(C)=O)c1 (stereo unspecified)
inactive: [1] | [2] | [3] | [4] | [6]

CO[C@@H]1[C@@H](OC)[C@H](C)[C@@](O)(CC(=O)O)O[C@H]1[C@H](C)[C@H]1O[C@@]2(CC[C@@](C)([C@H]3CC[C@@](C)([C@@H]4O[C@@H]([C@H]5O[C@](C)(O)[C@H](C)C[C@@H]5C)C[C@@H]4OC4C[C@H](OC)[C@@H](OC)[C@H](C)O4)O3)O2)C[C@H](O)[C@H]1C (stereo partly specified)
active: [1] 8980 nM | [5] 16.7 µM
inactive: [2] | [3] | [4] | [7]

NC(Cc1ccc(F)cc1)C(=O)O (stereo unspecified)
inactive: [1] | [2] | [3] | [4] | [5] | [7]

C=C[C@]1(C)C[C@@H](OC(=O)CO)[C@]2(C)[C@H](C)CC[C@]3(CCC(=O)[C@H]32)[C@@H](C)[C@@H]1O
inactive: [1] | [2] | [3] | [4] | [6] | [7]
